Laboratory results from PubChem BioAssay (Tox21).
Several values for one entry are separate records, joined by “and”; a condition that tells them apart may be missing. Identical values can stand only once. Inconclusive results are not listed. Some structures have more than one record in an assay (separate samples or runs), and their calls can disagree. Activity calls are given as the source filed them. Unless noted, the call rests on the fitted dose curve; in most records, active means well fitted curve in the direction sought with a large enough effect in the repeat runs; inconclusive means weak or mixed curves; inactive means no such curve, though single readings can be large; an effect the other way counts as inactive or inconclusive.

Experiments:
[1] = qHTS assay for small molecules that induce genotoxicity in human embryonic kidney cells expressing luciferase-tagged ATAD5 - cell viability (AID 651634; calls by dose curve; further: nearly all actives have a fitted effect of over 25% in size; further: potency means the concentration at half of the fitted maximal effect)
How it was run: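 Quantitative high-throughput format. HEK293T cells expressing ATAD5 fused to luciferase were plated at 2,000 cells/well and treated 15.5 hr with compound versus DMSO. Viability was determined by fluorescent live-cell protease substrate, 30 min at 37C.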

[2] = qHTS assay for small molecule disruptors of the mitochondrial membrane potential - cell viability (AID 720634; calls by dose curve; further: nearly all actives have a fitted effect of over 20% in size; further: potency means the concentration at half of the fitted maximal effect)
How it was run: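 Same-well counter-screen: following the MMP dye addition, CellTiter-Glo was added to 1 hr compound-treated HepG2 cells and luminescence read after 30 min at room temperature.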

[3] = qHTS assay to test for compound auto fluorescence at 590 nm (red) in HepG2 cells (AID 720674); further: potency means the concentration at half of the fitted maximal effect
How it was run: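 We screened compounds on adherent HepG2 cells, incubating them for an hour at 37 C in 5% CO2 before reading emission at 590 nm under 540 nm excitation; values reflect equivalence to Rose Bengal sodium fluorescence.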

[4] = qHTS assay to test for compound auto fluorescence at 535 nm (green) in HepG2 cells (AID 720675); further: potency means the concentration at half of the fitted maximal effect
[5] = qHTS assay to test for compound auto fluorescence at 460 nm (blue) in HEK293 cells (AID 720678)
How it was run: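 Cells were seeded and left to adhere for 4-5 hr at 37C. Compounds were then pin-transferred. After an overnight incubation at 37C under 5% CO2, intrinsic fluorescence at 405/460 nm was measured and referenced to triamterene.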

[6] = qHTS assay to test for compound auto fluorescence at 535 nm (green) in HEK293 cells (AID 720680); further: potency means the concentration at half of the fitted maximal effect
[7] = qHTS assay to test for compound auto fluorescence at 460 nm (blue) in HEK293 cell free culture (AID 720681)
How it was run: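 Blue fluorescence (Ex 405/Em 460 nm, triamterene-equivalent) was read immediately after pin transfer of compound or DMSO into medium (DMEM, 10% FBS) without cells.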

[8] = qHTS assay to test for compound auto fluorescence at 535 nm (green) in HEK293 cell free culture (AID 720682); further: potency means the concentration at half of the fitted maximal effect
How it was run: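 No cells present: wells hold DMEM supplemented with 10% FBS, into which compound or vehicle is pinned. Green emission is then recorded (485 nm excitation, 535 nm emission) and scaled to fluorescein.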

[9] = qHTS assay to test for compound auto fluorescence at 590 nm (red) in HEK293 cell free culture (AID 720683); further: potency means the concentration at half of the fitted maximal effect
How it was run: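 Red-channel autofluorescence of compounds in culture medium (DMEM, 10% FBS), no cells, measured at 540/590 nm. Rose Bengal sodium is the reference fluorophore for equivalence.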

[10] = qHTS assay to test for compound auto fluorescence at 590 nm (red) in HepG2 cell free culture (AID 720684)
How it was run: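 Cell-free; medium MEM + 10% FBS; compound or DMSO added by pintool; read Ex 540/Em 590 nm; Rose Bengal sodium as red reference fluorophore.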

[11] = qHTS assay to test for compound auto fluorescence at 460 nm (blue) in HepG2 cell free culture (AID 720685)
How it was run: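 Cell-free plates of MEM plus 10% FBS received 23 nL compound or DMSO vehicle; blue-channel (405/460 nm) intensity scored against triamterene as reference fluorophore.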

[12] = qHTS assay to test for compound auto fluorescence at 535 nm (green) in HepG2 cell free culture (AID 720686); further: potency means the concentration at half of the fitted maximal effect
[13] = qHTS assay to test for compound auto fluorescence at 460 nm (blue) in HepG2 cells (AID 720687)
How it was run: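 Blue-channel autofluorescence (Ex/Em 405/460 nm, triamterene-equivalent) was measured after 1 hr compound exposure at 37 C, 5% CO2. Cells were HepG2, plated overnight at 37 C in MEM plus 10% FBS.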

[14] = qHTS assay for small molecule agonists of the p53 signaling pathway - cell viability (AID 651633; calls by dose curve; further: nearly all actives have a fitted effect of over 30% in size; further: potency means the concentration at half of the fitted maximal effect)
How it was run: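 Viability counter-read: CellTiter-Glo luminescence (30 min, room temperature) in the same p53RE-bla plates. These plates had been exposed to compounds for 16 h at 37 C.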

[15] = qHTS assay for small molecule disruptors of the mitochondrial membrane potential (AID 720635); further: potency means the concentration at half of the fitted maximal effect
How it was run: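 Mitochondrial membrane potential tracked with Mito-MPS dye, red aggregates (ex 540/em 590 nm) against green monomers (ex 490/em 535 nm). Compound treatment 1 hr at 37C, dye 30 min in HepG2.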

[16] = qHTS assay to test for compound auto fluorescence at 590 nm (red) in HEK293 cells (AID 720679); further: potency means the concentration at half of the fitted maximal effect
How it was run: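 Each well held 2,000 HEK293 cells in medium containing 10% dialyzed FBS. Following 4-5 hr attachment at 37C, 23 nL test compound or DMSO was added; plates sat overnight, and red fluorescence (540/590nm) was recorded.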

[17] = qHTS assay for small molecules that induce genotoxicity in human embryonic kidney cells expressing luciferase-tagged ATAD5 (AID 651632); further: nearly all actives have a fitted effect of over 15% in size; further: potency means the concentration at half of the fitted maximal effect
How it was run: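 Test compounds were delivered by pin tool onto HEK293T reporter cells (2,000/well) expressing ATAD5 fused to luciferase. After 16 hr at 37C, 5% CO2, Amplite was added for 30 min at room temperature and luminescence was measured.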

[18] = molecular target: Glucocorticoid receptor (Homo sapiens) (UniProt P04150); test: qHTS assay to identify small molecule agonists of the glucocorticoid receptor (GR) signaling pathway (AID 720691; active means well fitted activation curve with a large enough effect in the signal ratio in the repeat runs, not every such curve was filed as active; the % refers to the signal ratio)
Glucocorticoid receptor (Homo sapiens), sequence (P04150 whole entry, looked up): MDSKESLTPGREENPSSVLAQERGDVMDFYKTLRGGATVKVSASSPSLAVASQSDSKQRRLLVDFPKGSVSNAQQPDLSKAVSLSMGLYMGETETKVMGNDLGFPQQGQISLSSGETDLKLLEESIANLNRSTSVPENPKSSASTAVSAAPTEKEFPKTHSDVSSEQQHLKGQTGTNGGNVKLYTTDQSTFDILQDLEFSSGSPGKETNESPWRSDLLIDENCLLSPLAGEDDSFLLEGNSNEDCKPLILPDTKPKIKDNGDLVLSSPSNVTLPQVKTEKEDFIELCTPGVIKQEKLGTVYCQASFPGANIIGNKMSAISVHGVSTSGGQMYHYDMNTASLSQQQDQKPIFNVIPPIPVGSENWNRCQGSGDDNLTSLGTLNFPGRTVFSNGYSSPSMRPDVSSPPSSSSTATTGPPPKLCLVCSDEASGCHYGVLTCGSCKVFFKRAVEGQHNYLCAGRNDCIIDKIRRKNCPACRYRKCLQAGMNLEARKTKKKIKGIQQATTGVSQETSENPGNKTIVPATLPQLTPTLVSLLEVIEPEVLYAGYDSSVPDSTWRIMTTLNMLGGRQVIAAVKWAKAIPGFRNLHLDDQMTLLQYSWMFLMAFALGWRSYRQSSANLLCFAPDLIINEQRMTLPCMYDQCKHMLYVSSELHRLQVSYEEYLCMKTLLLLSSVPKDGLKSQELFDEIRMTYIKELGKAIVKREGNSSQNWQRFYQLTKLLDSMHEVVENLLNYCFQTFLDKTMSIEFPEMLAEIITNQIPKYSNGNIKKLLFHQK
How it was run: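 A HeLa cervical cancer line expressing GR and a glucocorticoid response element-driven beta-lactamase gene is treated with compounds for 18 h; LiveBLAzer B/G FRET substrate is then applied and fluorescence read.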

[19] = molecular target: Glucocorticoid receptor (Homo sapiens) (UniProt P04150); test: qHTS assay to identify small molecule antagonists of the glucocorticoid receptor (GR) signaling pathway (AID 720692; active means well fitted inhibition curve with a large enough effect in the signal ratio in the repeat runs, not every such curve was filed as active; the % refers to the signal ratio)
How it was run: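 GRE-bla HeLa line, dex-stimulated (5 nM final). Compound exposure 18 h, 37 C. Beta-lactamase FRET read after 2 h RT substrate.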

Measured: Potency
Tags describe the fitted curve by direction and shape or compound fluorescence and quenching.

CC(=O)CC(c1ccccc1)c1c(O)c2ccccc2oc1=O (configuration not stated)
inactive: [1] | [2] | [3] | [4] | [5] | [6] | [7] | [8] | [9] | [10] | [11] | [12] | [13]

CCCCC(CC)C(=O)O (configuration not stated)
inactive and 6.86 µM (active): [15]
inactive: [14] | [2] | [3] | [4] | [5] | [16] | [6] | [7] | [8] | [9] | [10] | [12] | [13]

O=C1OC2(c3ccccc31)c1cc(Br)c(O)c(Br)c1Oc1c2cc(Br)c(O)c1Br
inactive: [17] | [14] | [2] | [5] | [7] | [11] | [13]
active: [1] 21.1 µM and 1.56 µM and 19.9 µM | [3] 3.16 µM and 2.51 µM | [4] 12.6 µM and 4.47 µM and 17.8 µM | [16] 5.01 µM [fluorescent] and 4.47 µM [fluorescent] and 3.55 µM [fluorescent] | [6] 11.2 µM [fluorescent] and 28.2 µM [fluorescent] | [8] 11.2 µM [fluorescent] and 17.8 µM [fluorescent] | [9] 4.47 µM [fluorescent] and 3.55 µM [fluorescent] | [12] 10 µM [fluorescent] and 20 µM [fluorescent]

CCN(Cc1c(F)cccc1Cl)c1c([N+](=O)[O-])cc(C(F)(F)F)cc1[N+](=O)[O-]
inactive: [17] | [1] | [2] | [3] | [4] | [5] | [6] | [7] | [8] | [9] | [10] | [11] | [12] | [13]
active: [15] 54.5 µM

F[B-](F)(F)F
inactive: [17] | [1] | [2] | [15] | [3] | [4] | [5] | [6] | [7] | [8] | [9] | [10] | [12] | [13]

C=C1CC[C@H](O)C/C1=C\C=C1/CCC[C@]2(C)[C@@H]([C@H](C)CCCC(C)C)CC[C@@H]12
active: [14] 26.6 µM and 60.6 µM
inactive: [17] | [2] | [15] | [3] | [4] | [5] | [6] | [7] | [8] | [9] | [10] | [12] | [13] | [18]

O=S1(=O)OC(c2ccc(O)cc2)(c2ccc(O)cc2)c2ccccc21
active: [1] 48.6 µM and 8.63 µM
inactive: [17] | [14] | [3] | [4] | [5] | [6] | [7] | [8] | [9] | [12] | [13]

O=C(Nc1ncc([N+](=O)[O-])s1)c1cccs1
inactive: [3] | [4] | [5] | [6] | [7] | [8] | [9] | [10] | [12] | [13] | [18]
active: [17] 3.76 µM | [1] 26.6 µM | [2] 15 µM | [15] 0.668 µM

O=C1NC(=O)C(c2ccccc2)(c2ccccc2)N1
inactive: [17] | [1] | [2] | [15] | [3] | [4] | [5] | [16] | [6] | [7] | [8] | [9] | [12] | [13] | [18] | [19]

Cc1ccc(S(=O)(=O)O)cc1
inactive: [14] | [1] | [2] | [15] | [3] | [4] | [5] | [6] | [7] | [8] | [9] | [10] | [12] | [13]

O=c1[nH]cnc2c1ncn2[C@H]1CC[C@@H](CO)O1
inactive: [17] | [1] | [2] | [15] | [3] | [4] | [5] | [6] | [7] | [8] | [9] | [11] | [12] | [13] | [18] | [19]

CN1CCC[C@H]1c1cccnc1
inactive: [17] | [1] | [2] | [15] | [3] | [4] | [5] | [6] | [7] | [8] | [9] | [10] | [11] | [12] | [13]

CN1[C@@H]2CC(OC(=O)[C@H](CO)c3ccccc3)C[C@H]1[C@@H]1O[C@@H]12 (some centres not stated)
inactive: [17] | [14] | [1] | [3] | [4] | [5] | [16] | [6] | [7] | [8] | [9] | [10] | [12] | [13]

C/C=C/C=C/C(=O)O
inactive: [14] | [1] | [2] | [15] | [3] | [4] | [5] | [16] | [6] | [7] | [8] | [9] | [12] | [13]
